# Experimental data: PubChem BioAssay (NCI)
# Where “and” joins values, the source holds several entries; their conditions need not be identical. Identical values can stand only once. The panel holds about 83,000 compounds, 20% with a hit somewhere; the sample as a whole holds those more often.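 Testing used 96-well plates and a 48-hour single-concentration exposure. Example: -40 means 40% of the starting cells died.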 A number with no mark means an inactive call. Calls of active or inactive are those of the source.
# Test system: SK-MEL-5 melanoma
# Experiment: NCI-60 one-dose screen, 48 h (100 = growth as untreated, 0 = no growth, -100 = all killed)
# Conditions: 0.01 µM
# Procedure: Growth inhibition of the SK-MEL-5 human tumor cell line is measured as a screen for anti-cancer activity. Cells are grown in 96 well plates and exposed to the test compound for 48 hours. Compounds are tested at a single concentration, which is 10^-5 M for most compounds. The reported endpoint is percent growth (GI% or GIPRCNT), where numbers from 0 - 100% represent growth inhibition, and numbers from -100% - 0 represent cell death. For example, a value of 40 represents 60% growth inhibition. A value of 0 means no net growth occurred over the course of the experiment. A value of -40 indicates 40% of cells at the beginning of the experiment died by the end of the experiment. A value of -100 means all cells are dead at the end of the experiment.
# NCI-60 Human Tumor Cell Lines Screen was performed using the standard one-dose NCI protocol, which is described in more detail at https://dtp.cancer.gov/discovery_development/nci-60/default.htm.
# Compounds with GIPRCNT values below 10 were considered active. Activity score was based on GIPRCNT using the following formula: […]
# Score is 0 for GIPRCNT values of 100 or above, 50 for GIPRCNT values of 0, and 100 for GIPRCNT values of -100.
row,Structure (SMILES),growth [%]
1,CC(=O)O[C@H]1C(=O)[C@@]2(C)[C@H]([C@H](OC(=O)c3ccccc3)[C@]3(O)C[C@H](OC(=O)[C@H](O)[C@@H](NC(=O)c4ccccc4)c4ccccc4)C(C)=C1C3(C)C)[C@]1(OC(C)=O)CO[C@@H]1C[C@@H]2O,18

# Same assay, conditions: 2.5 µM
row,Structure (SMILES),growth
1,CC(=O)O[C@H]1C(=O)[C@@]2(C)[C@H]([C@H](OC(=O)c3ccccc3)[C@]3(O)C[C@H](OC(=O)[C@H](O)[C@@H](NC(=O)c4ccccc4)c4ccccc4)C(C)=C1C3(C)C)[C@]1(OC(C)=O)CO[C@@H]1C[C@@H]2O,4.29% (active)

# Same assay, conditions: 5 µM
row,Structure (SMILES),growth [%]
1,CC(=O)O[C@H]1C(=O)[C@@]2(C)[C@H]([C@H](OC(=O)c3ccccc3)[C@]3(O)C[C@H](OC(=O)[C@H](O)[C@@H](NC(=O)c4ccccc4)c4ccccc4)C(C)=C1C3(C)C)[C@]1(OC(C)=O)CO[C@@H]1C[C@@H]2O,17.5

# Same assay, conditions: 10 µM
row,Structure (SMILES),growth
1,COc1cccc(C(c2cc3c(cc2O)OCO3)N2CCOCC2)c1OC (stereo not given),99.1%
2,O=C1C(Cl)=C(Cl)C(Cl)(Cl)C(Cl)C1(Cl)Cl (stereo not given),106%
3,CC(=O)O[C@H]1C(=O)[C@@]2(C)[C@H]([C@H](OC(=O)c3ccccc3)[C@]3(O)C[C@H](OC(=O)[C@H](O)[C@@H](NC(=O)c4ccccc4)c4ccccc4)C(C)=C1C3(C)C)[C@]1(OC(C)=O)CO[C@@H]1C[C@@H]2O,34.6% and 13%
4,Cn1c2nc3ccccc3c-2nc2ccccc21,82.5% and 65.6%
5,CCC(C)(c1ccc(O)c(C)c1)c1ccc(O)c(C)c1,95.2%
6,S=C1SCN(CCc2ccccc2)CN1CCc1ccccc1,89%
7,COc1cc(N)ccc1Nc1c2ccccc2nc2ccccc12,85%
8,Cc1cc(Cl)ccc1NC(=O)/C(Cl)=C1/Sc2ccccc2NC1=O,90%
9,CN(C)CCNc1cccc2sc3ccc(O)cc3c(=O)c12,44%
10,O=C(O)c1ccccc1.[Ag],28.5%
11,Cc1cc(O)c2c(c1O)C(=O)C13C(=C2O)C(=O)C2C(O)C1C1C(O)C3C(=O)C3=C(O)c4c(O)cc(C)c(O)c4C(=O)C321 (stereo not given),-74.9% (active)
12,O=Nc1ccc(Nc2ccccc2)cc1,87.9%
13,O=S(=O)(c1cc(Cl)ccc1O)c1cc(Cl)ccc1O,53.5%
14,CC1CCC2(C(=O)O)CCC3(C)C(=CCC4C5(C)CC(O)C(O)C(C)(CO)C5C(O)CC43C)C2C1C (stereo not given),4.98% (active)
15,S=P(N1CC1)(N1CC1)N1CC1,96.9% and 92.8%
16,O=C1C=CC(=O)N1c1ccc(N2C(=O)C=CC2=O)cc1,103%
17,C=C1N(C)c2ccc(Cl)cc2C1(C)C,90.5%
18,COc1ccc(C(C#N)=C2C=CC(=NO)C=C2)cc1,80.3%

row,Structure (SMILES),growth
1,COc1ccc2c(c1)[nH]c1c(/C=C/c3ccccc3)nccc12,72.8%
2,CCC(=O)Oc1ccc(/C=N/NC(N)=S)nc1,31%
3,O=C(NC(=S)Nc1ccccn1)c1ccccc1,93.3%
4,CCOC(=O)[C@]1(Br)CC[C@@]1(Br)C(=O)OCC,103%
5,CN(C)c1ccc(/C=C/c2ccnc3ccccc23)cc1N,13.6%
6,Cc1cc(N=C2C=CC(=[N+](C)C)C=C2)c(N)cc1N,90%
7,O=C1c2cccc3cc([N+](=O)[O-])cc(c23)C(=O)N1CCN1CCCC1,-88.6% (active)
8,NCc1c(O)ccc2ccccc12,86.3%
9,O=C(CNS(=O)(=O)Cc1ccccc1)NNc1ccccc1,47.5%
10,O=[N+]([O-])c1cc(S(=O)(=O)Nc2ccccc2)ccc1Cl,92.8%
11,CN(CC(=O)O)c1ccc(/C=C/c2ccnc3ccccc23)cc1,93%
12,Nc1nc(N)c2cc(Sc3ccc4ccccc4c3)ccc2n1,23.4%
13,O=c1[nH]cc(/C=N\Nc2ccccc2)c(=O)[nH]1,57.8%
14,N#CC(=C1C=CC(=NO)C=C1)c1ccccc1,2.56% (active)
15,ClCCn1c(CCl)nc2ccc(Cl)cc21,-94.9% (active)
16,N#C/C(=C/N1C(=O)/C(=C/c2ccc([N+](=O)[O-])cc2)SC1=S)c1nc2ccccc2s1,63.5%
17,COc1ccc2oc(-c3ccc(Cl)cc3)c(N3CCN(C)CC3)c2c1,-14.8% (active)
18,Cn1ncc2cc3c(Nc4ccc(Cl)cc4)cccc3nc21,82.1%

# Same assay, conditions: 100 µM
row,Structure (SMILES),growth [%]
1,S=P(N1CC1)(N1CC1)N1CC1,48.6
